Source: paper PMC7862700, “An all-to-all approach to the identification of sequence-specific readers for epigenetic DNA modifications on cytosine”

Legend:
Experiment in all cases: DAPPL (digital affinity profiling via proximity ligation, sequencing); 10 mM Tris-HCl pH 7.5, 50 mM NaCl, 1 mM DTT, 4% glycerol, room temperature, 30 min; GST-TFs on glutathione beads, 16-mer random dsDNA library, 0.1% formaldehyde crosslink after washing; high values mean tight binding
Settings in all cases: protein: recombinant; tags: N-terminal GST; dsDNA, one strand shown
FLI1 = biological target: T1, FLI1 (Homo sapiens, UniProt Q01543 1-452)
T1 sequence: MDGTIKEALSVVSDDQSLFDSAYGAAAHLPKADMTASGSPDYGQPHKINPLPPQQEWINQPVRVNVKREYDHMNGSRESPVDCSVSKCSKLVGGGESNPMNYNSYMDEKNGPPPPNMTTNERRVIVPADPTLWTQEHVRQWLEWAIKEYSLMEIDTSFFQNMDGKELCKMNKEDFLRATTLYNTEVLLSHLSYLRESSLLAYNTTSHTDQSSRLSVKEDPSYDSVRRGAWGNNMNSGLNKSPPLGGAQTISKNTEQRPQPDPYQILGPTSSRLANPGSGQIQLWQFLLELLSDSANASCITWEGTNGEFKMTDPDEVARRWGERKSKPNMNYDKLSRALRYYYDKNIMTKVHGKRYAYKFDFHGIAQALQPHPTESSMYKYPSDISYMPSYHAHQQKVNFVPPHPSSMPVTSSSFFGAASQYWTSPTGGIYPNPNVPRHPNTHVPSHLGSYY
How it was run: (§1)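 Human transcription factors fused to GST were expressed in yeast, captured on glutathione beads, given DNA barcodes and pooled with a GST-only negative control. Pools were incubated with 200 nmole of a 16-mer random double-stranded DNA library in Tris/NaCl/DTT/glycerol buffer at room temperature for 30 min. They were then washed, crosslinked with 0.1% formaldehyde, proximity-ligated (BsaI/T4 ligase, 1 h, 37 °C), PCR-amplified and sequenced on an Illumina NextSeq500. Binding signal is each 6-mer's read frequency for a factor divided by its frequency for the GST control.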

ELK1 = biological target: T2, ELK1 (Homo sapiens, UniProt P19419 1-428)
T2 sequence: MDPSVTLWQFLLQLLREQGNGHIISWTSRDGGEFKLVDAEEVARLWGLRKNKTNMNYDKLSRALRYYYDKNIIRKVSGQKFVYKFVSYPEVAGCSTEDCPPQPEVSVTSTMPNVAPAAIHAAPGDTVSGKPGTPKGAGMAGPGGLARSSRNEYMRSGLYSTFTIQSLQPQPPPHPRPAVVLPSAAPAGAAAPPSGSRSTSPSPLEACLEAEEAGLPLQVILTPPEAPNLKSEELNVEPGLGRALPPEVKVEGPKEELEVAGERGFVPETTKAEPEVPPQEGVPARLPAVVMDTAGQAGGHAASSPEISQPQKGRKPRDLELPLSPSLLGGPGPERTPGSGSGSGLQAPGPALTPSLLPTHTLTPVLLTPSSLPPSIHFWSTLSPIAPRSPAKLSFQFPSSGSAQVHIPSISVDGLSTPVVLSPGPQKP
How it was run: as §1

GABPA = biological target: T3, GABPA (Homo sapiens, UniProt Q06546 1-454)
T3 sequence: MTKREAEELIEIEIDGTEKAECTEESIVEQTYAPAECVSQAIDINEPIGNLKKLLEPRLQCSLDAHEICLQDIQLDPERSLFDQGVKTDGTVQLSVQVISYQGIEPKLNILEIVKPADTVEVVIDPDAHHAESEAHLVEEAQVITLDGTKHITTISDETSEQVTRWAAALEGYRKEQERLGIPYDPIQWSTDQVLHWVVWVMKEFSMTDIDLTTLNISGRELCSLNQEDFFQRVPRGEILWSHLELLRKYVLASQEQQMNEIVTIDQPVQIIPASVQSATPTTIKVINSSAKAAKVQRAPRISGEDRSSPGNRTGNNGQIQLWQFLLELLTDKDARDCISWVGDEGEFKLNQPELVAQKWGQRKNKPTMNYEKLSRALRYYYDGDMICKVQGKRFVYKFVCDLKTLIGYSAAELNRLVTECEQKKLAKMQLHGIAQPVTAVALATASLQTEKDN
How it was run: as §1

ERG = biological target: T4, ERG (Homo sapiens, UniProt P11308 1-479)
T4 sequence: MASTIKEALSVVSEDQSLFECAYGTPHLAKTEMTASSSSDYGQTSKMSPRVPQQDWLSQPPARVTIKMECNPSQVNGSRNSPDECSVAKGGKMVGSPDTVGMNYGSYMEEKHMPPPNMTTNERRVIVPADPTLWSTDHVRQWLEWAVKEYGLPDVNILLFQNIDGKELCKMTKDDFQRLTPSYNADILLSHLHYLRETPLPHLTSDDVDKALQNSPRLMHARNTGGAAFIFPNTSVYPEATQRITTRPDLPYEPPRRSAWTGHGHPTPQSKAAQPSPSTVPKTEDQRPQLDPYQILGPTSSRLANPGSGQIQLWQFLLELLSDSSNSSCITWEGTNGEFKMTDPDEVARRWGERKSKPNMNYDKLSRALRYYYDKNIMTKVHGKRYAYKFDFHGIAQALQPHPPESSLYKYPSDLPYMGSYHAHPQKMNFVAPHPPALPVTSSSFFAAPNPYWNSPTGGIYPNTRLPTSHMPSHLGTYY
How it was run: as §1

ELF1 = ELF1 (Homo sapiens, UniProt P32519 1-619)
How it was run: as §1

EHF = biological target: T5, EHF (Homo sapiens, UniProt Q9NZC4 1-300)
T5 sequence: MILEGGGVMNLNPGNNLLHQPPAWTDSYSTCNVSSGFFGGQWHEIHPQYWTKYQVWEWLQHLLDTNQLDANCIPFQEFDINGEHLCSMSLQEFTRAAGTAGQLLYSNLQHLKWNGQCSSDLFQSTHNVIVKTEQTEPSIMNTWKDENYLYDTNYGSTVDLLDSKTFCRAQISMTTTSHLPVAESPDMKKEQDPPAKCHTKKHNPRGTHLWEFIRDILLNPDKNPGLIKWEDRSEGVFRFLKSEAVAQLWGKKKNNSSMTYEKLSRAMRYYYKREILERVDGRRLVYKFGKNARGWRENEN
How it was run: as §1

SPI1 = SPI1 (Homo sapiens, UniProt P17947 1-270)
How it was run: as §1

SPIB = SPIB (Homo sapiens, UniProt Q01892 1-262)
How it was run: as §1

ELK3 = biological target: T6, ELK3 (Homo sapiens, UniProt P41970 1-407)
T6 sequence: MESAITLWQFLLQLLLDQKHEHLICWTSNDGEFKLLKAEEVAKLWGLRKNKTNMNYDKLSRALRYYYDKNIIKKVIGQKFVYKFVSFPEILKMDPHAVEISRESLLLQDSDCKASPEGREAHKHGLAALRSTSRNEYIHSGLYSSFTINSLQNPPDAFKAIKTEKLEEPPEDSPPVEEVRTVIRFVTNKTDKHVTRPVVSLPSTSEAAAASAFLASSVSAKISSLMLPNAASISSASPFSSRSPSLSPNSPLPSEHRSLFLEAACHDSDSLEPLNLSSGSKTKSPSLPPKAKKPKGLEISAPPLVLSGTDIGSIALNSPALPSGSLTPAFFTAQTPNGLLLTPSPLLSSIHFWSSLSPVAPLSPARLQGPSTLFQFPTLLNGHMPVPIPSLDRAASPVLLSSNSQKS
How it was run: as §1

Sequence of SPIB (Q01892 whole entry): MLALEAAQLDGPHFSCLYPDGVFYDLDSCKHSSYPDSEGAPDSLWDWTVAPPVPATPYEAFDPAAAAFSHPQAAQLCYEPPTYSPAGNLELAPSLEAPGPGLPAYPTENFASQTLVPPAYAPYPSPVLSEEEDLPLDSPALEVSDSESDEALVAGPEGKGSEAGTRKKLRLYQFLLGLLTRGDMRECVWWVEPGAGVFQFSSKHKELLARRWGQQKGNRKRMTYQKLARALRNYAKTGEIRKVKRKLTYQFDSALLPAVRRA
Sequence of ELF1 (P32519 whole entry): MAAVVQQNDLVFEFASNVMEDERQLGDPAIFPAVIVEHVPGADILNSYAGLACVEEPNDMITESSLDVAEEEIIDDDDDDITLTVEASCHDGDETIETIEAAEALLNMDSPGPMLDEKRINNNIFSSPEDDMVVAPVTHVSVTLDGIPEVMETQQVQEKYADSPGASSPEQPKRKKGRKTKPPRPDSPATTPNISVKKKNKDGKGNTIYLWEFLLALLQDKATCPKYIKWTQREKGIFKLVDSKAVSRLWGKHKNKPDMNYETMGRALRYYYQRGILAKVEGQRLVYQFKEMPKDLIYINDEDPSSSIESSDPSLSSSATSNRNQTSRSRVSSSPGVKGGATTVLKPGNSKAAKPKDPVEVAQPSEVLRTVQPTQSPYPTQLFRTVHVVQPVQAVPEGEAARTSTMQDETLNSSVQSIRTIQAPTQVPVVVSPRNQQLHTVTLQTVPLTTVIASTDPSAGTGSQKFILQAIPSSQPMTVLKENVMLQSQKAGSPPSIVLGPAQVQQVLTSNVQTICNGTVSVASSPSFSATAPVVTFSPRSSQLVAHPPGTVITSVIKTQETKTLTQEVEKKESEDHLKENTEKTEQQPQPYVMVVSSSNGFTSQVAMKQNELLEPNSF

TACCTC
binding signal (FLI1): 1.25 fold enrichment (6-mer frequency, TF over GST control)
binding signal (ELK1): 1.29 fold enrichment (6-mer frequency, TF over GST control)
binding signal (GABPA): 1.33 fold enrichment (6-mer frequency, TF over GST control)
binding signal (ERG): 1.19 fold enrichment (6-mer frequency, TF over GST control)
binding signal (ELF1): 1.25 fold enrichment (6-mer frequency, TF over GST control)
binding signal (EHF): 1.2 fold enrichment (6-mer frequency, TF over GST control)
binding signal (SPI1): 1.27 fold enrichment (6-mer frequency, TF over GST control)
binding signal (SPIB): 1.21 fold enrichment (6-mer frequency, TF over GST control)
binding signal (ELK3): 1.27 fold enrichment (6-mer frequency, TF over GST control)
